Compound activity deposited in PubChem BioAssay by National Center for Advancing Translational Sciences (NCATS).
TRHR PAM = qHTS for Small Molecule Agonists and Allosteric Enhancers of Human TRH Receptor: Primary Screen for Enhancers. actives 0.66% (n = 360,000). TRHR cells, fluo-8 calcium fluorescence, EC20 TRH enhancement. enhancement, % at 2 µM. Thyrotropin-releasing hormone receptor (Homo sapiens), P34981; in the data active = enhancement above about 30%
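TRHR-expressing cells loaded with fluo-8 calcium dye were read kinetically (ex 480/em 530) during compound addition, then stimulated with an EC20 of TRH (10 nM final). Enhancement of the Gq-mediated intracellular calcium response was scored.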
D1 PAM = Potentiators of Human D1 Dopamine Receptor: qHTS. D(1A) dopamine receptor (Homo sapiens), P21728. HEK293 TREx D1 cells, calcium flux, dopamine EC20 potentiation. potentiation, % at 10 µM. actives 0.036% (n = 360,000); in the data active = potentiation above about 30%
Target sequence (P21728 whole entry, looked up): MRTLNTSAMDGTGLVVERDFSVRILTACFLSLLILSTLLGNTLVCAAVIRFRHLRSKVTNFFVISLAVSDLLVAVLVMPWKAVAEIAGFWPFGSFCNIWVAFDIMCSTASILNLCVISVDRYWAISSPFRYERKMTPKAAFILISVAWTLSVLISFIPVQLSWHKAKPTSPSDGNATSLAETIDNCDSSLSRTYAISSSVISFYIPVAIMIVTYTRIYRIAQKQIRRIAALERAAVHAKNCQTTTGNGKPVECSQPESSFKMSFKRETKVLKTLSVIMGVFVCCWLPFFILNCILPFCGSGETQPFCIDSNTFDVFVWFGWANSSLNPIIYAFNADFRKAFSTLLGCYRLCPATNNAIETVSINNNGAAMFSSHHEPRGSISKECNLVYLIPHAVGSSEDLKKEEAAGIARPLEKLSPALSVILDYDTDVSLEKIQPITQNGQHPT
D1 antagonist = Antagonist of Human D 1 Dopamine Receptor: qHTS. D(1A) dopamine receptor (Homo sapiens), P21728. HEK293 TREx D1 cells, calcium flux, dopamine EC80; hits give low values. activity change, negative = inhibition, % at 10 µM. actives 3.2% (n = 360,000). AID 504652, 2011; in the data active = activity change below about -30%
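After overnight tetracycline induction at 30 C, force-coupled D1 HEK293 cells took up a no-wash calcium dye at room temperature. Compounds were added and monitored 180 s, and the response to EC80 dopamine was then recorded.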
TRHR agonist = qHTS for Small Molecule Agonists and Allosteric Enhancers of Human TRH Receptor: Primary Screen for Agonists; Thyrotropin-releasing hormone receptor (Homo sapiens), P34981; TRHR cells, calcium flux fluo-8, FDSS agonist mode; activation, % at 2 µM; actives 0.18% (n = 360,000)
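Agonist-mode FDSS calcium read (Ex 480/Em 530, 1 s cycles) in 1536-well TRHR cells with fluo-8 dye, after 10-cycle baseline and 23 nL compound addition; TRH at EC20 (10 nM final) added afterwards for the enhancer phase.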
D1 agonist = Allosteric Agonists of the Human D1 Dopamine Receptor: qHTS. AID 504660, 2011. HEK293 T-REx D1 cells, calcium flux, agonist mode. actives 1% (n = 360,000). D(1A) dopamine receptor (Homo sapiens), P21728. activation, % at 2 µM
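Tetracycline-induced HEK293 TREx D1 cells, force-coupled to calcium signalling, were dye-loaded with a no-wash calcium kit. Compound was pin-added after a 10 s baseline. Fluorescence was read kinetically at 1 cycle/s for 180 s, with calcium rises flagged as agonism.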
Of the large screens only hits and unclear results are named; the others gave an inactive call; ! = not active in a repeat. Sampled rows, rich in hits. Any-hit rate of the full collection: about 4.7%. Rule as the data show it, unless noted: active = activation above about 30%; inactive = the rest.

COc1ccc(CCNC(=O)c2n[nH]c3ccccc23)cc1	none
O=C(O)CNC(=O)c1ccccc1	D1 antagonist -34
Cc1ccc(S(=O)(=O)Nc2nc3ccccc3nc2Nc2cccc(S(=O)(=O)N3CCCC3)c2)cc1	D1 antagonist -39.4
O=C(Nc1ccc(F)cc1)Nc1nnc(-c2ccccc2)o1	none
Cc1cccc(NC(=O)Cn2cc(C(=O)C3CCCCC3)c3ccccc32)c1	D1 antagonist -30.1
C=CCOc1ccc(/C(O)=C2/C(=O)C(=O)N(CCCn3ccnc3)C2c2cccs2)cc1 (configuration not stated)	D1 antagonist -52
Cc1cccc(NC(=O)c2ccc(CN3CC(=O)N4CCCCC4C3=O)cc2)c1C (configuration not stated)	TRHR PAM 45
CCCCSc1nc(O)c(C2OC(=O)c3c2ccc(OC)c3OC)c(=O)n1-c1ccccc1 (configuration not stated)	TRHR PAM 31, D1 antagonist -34
CCc1cccc(-n2nnc(-c3nc(-c4cccs4)no3)c2N)c1	none
Cc1ccc(C(=O)O/N=C(\N)c2cccc([N+](=O)[O-])c2)cc1	none
COc1ccc(N(CC(=O)NCCc2cccc(C)c2)S(=O)(=O)c2c(C)nn(C)c2C)cc1	none
CCC(C)NS(=O)(=O)c1ccc(OCC(=O)Nc2ccc3c(c2)OCCO3)cc1 (configuration not stated)	D1 antagonist -43
CCOC(=O)c1nn(-c2ccccc2)c(=O)c(C#N)c1C	none
Cn1cc(-c2cc3n(n2)CCC(=O)N3CCCC(=O)NCc2ccccc2)c2ccccc21	none
CCN(CC)c1nc2ccccc2c(N)c1-c1ccccc1	D1 antagonist -32.6
Cc1cccc(/C=N/NC(=O)C2CCCNC2=O)c1 (configuration not stated)	D1 antagonist -84.5
CC(C)CCNC(=O)C1CC(c2ccc(C(F)(F)F)cc2)=NO1 (configuration not stated)	D1 antagonist -42, D1 agonist 32
Cc1ccc(-c2cc(C(=O)N3CCCCCC3)no2)cc1	none
COc1cccc(-n2ccnc2SCC(=O)Nc2ccc(Cl)c(Cl)c2)c1	none
CC(C)(CO)Cc1cc(C(C)(C)C)c(O)c(C(C)(C)C)c1	D1 agonist 71.1
COc1ccc(CNC(=O)c2cc3c(=O)oc4ccc(C)cc4c3s2)c(OC)c1	none
CCS(=O)(=O)N1CCC(C(=O)NCc2ccc(F)cc2Cl)CC1	none
N=c1n(CCN2CCOCC2)c2ccccc2n1CC(O)COc1ccccc1 (configuration not stated)	none
CCOC(=O)c1cc2sccc2n1CC(=O)Nc1ccc(OC)cc1OC	D1 antagonist -39
CN1C2CCC1/C(=C/c1cccn1C)C(=O)/C2=C\c1cccn1C	D1 agonist 187
CCCCOC(=O)c1ccccc1N1C(=O)C2C3CCC(C3)C2C1=O (configuration not stated)	D1 antagonist -32
O=S(=O)(c1ccc(Cl)cc1)N1CCN(S(=O)(=O)c2ccc3c(c2)OCCO3)CC1	none
Cc1ccccc1-n1nnnc1SC(C)C(=O)Nc1ccc(N2CCN(C)CC2)cc1 (configuration not stated)	D1 antagonist -68
O=C(COC(=O)CC1Sc2ccccc2NC1=O)NCc1ccccc1 (configuration not stated)	D1 agonist 36.8
COc1ccccc1N(CC(=O)NCCSCc1ccccc1)S(C)(=O)=O	none
O=C(COC(=O)c1ccccc1NS(=O)(=O)c1cccs1)NC1CCCCC1	D1 antagonist -55
COc1ccc(NC(=O)CSc2n[nH]c(-c3ccccn3)n2)cc1	D1 antagonist -65
Cc1ccccc1OCCSc1nc2ccc(NC(=O)c3cccc(F)c3)cc2s1	none
COc1ccc(/C=C/c2nc(C#N)c(NCc3ccc(C)cc3)o2)cc1OC	none
COc1ccc(C(C)NCCC(c2ccc(OC(C)C)cc2)c2ccccc2OC)cc1 (configuration not stated)	D1 agonist 38
O=C(Nc1ccc(Br)cc1)c1cccc(C(=O)Nc2ccc(Br)cc2)c1	none
CCOC(=O)COc1ccc(S(=O)(=O)Nc2ccc(C)cc2)cc1	D1 agonist 45
COc1ccc(-c2cc(C(=O)NCCc3ccccc3)c3c(-c4ccccc4)[nH]nc3n2)cc1OC	none
CCOC(=O)c1cc2c(=O)n3ccccc3nc2n(Cc2ccco2)c1=NC(=O)c1cccc(F)c1	none
O=c1c2sc3ccccc3c2n(Cc2cccc(C(F)(F)F)c2)c(=O)n1Cc1ccc(F)cc1	none
Cc1ccc(Cl)cc1NC(=O)Cn1c(=O)oc2cc(S(=O)(=O)N3CCCC3)ccc21	none
Cc1ccc(SCc2cc(-c3ccc(Cl)cc3)no2)cc1	D1 agonist 36.3
COc1ccc(/C=C/c2nc(C#N)c(N3CCCCC3)o2)cc1OC	none
O=C1CC(c2ccc(Cl)cc2)c2cc3c(cc2N1)OCCO3 (configuration not stated)	none
CC1=CC(C)(C)NC(=S)N1c1ccc(C)cc1C	none
CCOC(=O)C1CCCN(c2nc3ccccc3nc2C(C#N)C(=O)OCC)C1 (configuration not stated)	none
Cc1ccc(Cn2ccc(=O)c(OCc3c(Cl)cccc3Cl)c2C)cc1	TRHR PAM 39
Fc1ccccc1CNc1nc(-c2cccnc2)nc2ccccc12	D1 antagonist -60 (no result: D1 PAM)
CC1=NN2C(=N)/C(=C\c3cc(C)n(-c4ccccc4)c3C)C(=O)N=C2S1	none
COc1ccc(CNC(=O)[C@@H](NC(=O)C2CCN(S(=O)(=O)c3ccc(C)cc3)CC2)C(C)C)cc1OC	D1 antagonist -33
O=C(CSc1ccc(-c2cccs2)nn1)Nc1cccc(F)c1	none
Cc1cc(N2CCN(S(=O)(=O)c3ccc(Br)cc3)CC2)n2ncnc2n1	none
CC1=C(C(=O)Nc2ccccc2C)C(c2cccs2)n2nc(SCc3ccccc3)nc2N1 (configuration not stated)	none
c1ccc2c(c1)nc1n2C2(N3CCOCC3)CCCC2C1N1CCOCC1 (configuration not stated)	D1 agonist 47
CN(C)S(=O)(=O)c1ccc(C(=O)NCCSc2c(-c3ccc(Br)cc3)[nH]c3ccccc23)cc1	none
CN(CC(=O)Nc1ccccc1C(F)(F)F)C(=O)c1ccc2c(=O)n3c(nc2c1)CCC3	D1 antagonist -32.0
O=C(NCc1ccco1)C1CCN(C(=O)c2ccc([N+](=O)[O-])cc2)CC1	D1 antagonist -45
COc1ccc(-n2c(O)c(/C=N/NS(=O)(=O)c3cc(C)ccc3C)c3ccccc3c2=O)cc1OC	TRHR agonist 72, D1 agonist 69
CCN(CC(=O)Nc1ccc2c(c1)OCCO2)C(=O)C1CC(=O)N(c2ccc(OC)cc2OC)C1 (configuration not stated)	none
